Measured values: PubChem BioAssay AID1159580 (chemical genetic matrix, 2015)
Values joined by “and” are separate entries in the source; they are usually repeats but may differ in a detail not shown here. Identical values can stand only once. Among all 5,500 compounds or so, about 2,000 (36%) were called active. About 18% were inconclusive and are not listed. No stated cut-off is given here; in the data, active means normalized growth mostly below about 0.91 (no sharp cut-off); inconclusive means no clear call, values can overlap the other calls; inactive means mostly above about 0.92. The list shows a part of the results.

Test: chemical genetic growth profiling, strain panel (AID 1159580);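 further: tested at 20 µM; growth read once vehicle control cultures reached saturation at 30 °C; 1 = growth at the plate median or of vehicle wells; lower values mean less growth of the strain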
Settings: S. cerevisiae deletion strains, growth OD

Measured: normalized growth

Nc1c2c(nc3ccccc13)CCCC2O (stereo not drawn)
inactive: locus YAL021C, strain ccr4, hits give low values 1.01 | locus YAL026C, strain drs2, hits give low values 1.01 | locus YAL030W, strain snc1, hits give low values 1.01 | locus YAL040C, strain CLN3, hits give low values 1.05 | locus YBL061C, strain skt5, hits give low values 1.01 | locus YBR009C, strain hhf1, hits give low values 1 | locus YBR021W, strain FUR4, hits give low values 0.94 | locus YBR023C, strain chs3, hits give low values 1.01 | locus YBR171W, strain sec66, hits give low values 1 | locus YBR229C, strain ROT2, hits give low values 1.01 | locus YBR231C, strain swc5, hits give low values 0.998 | locus YBR279W, strain paf1, hits give low values 1.02 | locus YCL011C, strain gbp2, hits give low values 1.01 | locus YCL016C, strain dcc1, hits give low values 1 | locus YCL029C, strain bik1, hits give low values 0.974 | locus YCL061C, strain MRC1 (second series), hits give low values 1.01 | locus YCL061C, strain MRC1, hits give low values 1.03 | locus YCL069W, strain vba3, hits give low values 1.01 | locus YCR088W, strain abp1, hits give low values 1 | locus YDL005C, strain med2, hits give low values 1 | locus YDL035C, strain GPR1, hits give low values 0.994 | locus YDL040C, strain nat1, hits give low values 1.01 | locus YDL074C, strain BRE1, hits give low values 1.04 | locus YDL101C, strain DUN1, hits give low values 1.01 | locus YDL134C, strain PPH21, hits give low values 1.01 | locus YDL185W, strain tfp1, hits give low values 0.964 | locus YDL192W, strain arf1, hits give low values 0.987 | locus YDR001C, strain nth1, hits give low values 1.01 | locus YDR069C, strain doa4, hits give low values 1 | locus YDR101C, strain arx1, hits give low values 0.995 | locus YDR137W, strain rgp1, hits give low values 1.01 | locus YDR159W, strain sac3, hits give low values 0.997 | locus YDR162C, strain NBP2, hits give low values 0.985 | locus YDR195W, strain ref2 0.917 | locus YDR297W, strain sur2, hits give low values 1.01 | locus YDR318W, strain mcm21, hits give low values 0.982 | locus YDR334W, strain swr1, hits give low values 1.01 | locus YDR335W, strain msn5, hits give low values 1.01 | locus YDR363W, strain ESC2, hits give low values 1 | locus YDR388W, hits give low values 0.985 | locus YDR392W, strain spt3, hits give low values 0.902 | locus YDR502C, strain sam2, hits give low values 0.998 | locus YEL003W, strain gim4, hits give low values 1.01 | locus YEL037C, strain rad23, hits give low values 1.01 | locus YEL061C, strain CIN8 (second series), hits give low values 1.01 | locus YEL061C, strain CIN8, hits give low values 1.03 | locus YER002W, strain NOP16, hits give low values 1.01 | locus YER015W, strain faa2, hits give low values 1 | locus YER016W, strain bim1, hits give low values 0.991 | locus YER110C, hits give low values 0.981 | locus YER111C, strain swi4, hits give low values 1 | locus YER155C, strain BEM2 (second series), hits give low values 1 | locus YER155C, strain BEM2, hits give low values 0.994 | locus YER167W, strain BCK2, hits give low values 1 | locus YFR010W, strain ubp6, hits give low values 1 | locus YGL078C, strain dbp3, hits give low values 0.992 | locus YGL086W, strain mad1, hits give low values 1.01 | locus YGL167C, strain pmr1, hits give low values 1 | locus YGL173C, strain kem1, hits give low values 1.01 | locus YGL227W, strain vid30, hits give low values 0.995 | locus YGL240W, strain doc1, hits give low values 0.987 | locus YGL248W, strain PDE1, hits give low values 1.02 | locus YGL253W, strain hxk2, hits give low values 1 | locus YGR078C, strain PAC10, hits give low values 1.03 | locus YGR135W, strain pre9, hits give low values 0.979 | locus YGR229C, strain SMI1, hits give low values 1.02 | locus YGR252W, strain gcn5, hits give low values 0.998 | locus YHR013C, strain ard1, hits give low values 0.945 | locus YHR027C, strain rpn1, hits give low values 1.01 | locus YHR030C, strain SLT2, hits give low values 0.993 and 0.981 | locus YHR079C, strain IRE1 (second series), hits give low values 0.976 | locus YHR079C, strain IRE1, hits give low values 0.983 | locus YHR094C, strain hxt1, hits give low values 0.992 | locus YHR129C, strain ARP1, hits give low values 1 | locus YHR142W, strain chs7, hits give low values 1.03 | locus YHR200W, strain rpn10, hits give low values 0.973 | locus YIL066C, strain RNR3, hits give low values 1.02 | locus YIL073C, strain SPO22, hits give low values 0.912 | locus YIL125W, strain kgd1, hits give low values 0.996 | locus YIR030C, strain dcg1, hits give low values 0.979 | locus YJL092W, strain hpr5, hits give low values 1.03 | locus YJL095W, strain BCK1 (second series), hits give low values 1.01 | locus YJL095W, strain BCK1, hits give low values 1.05 and 0.988 | locus YJL115W, strain asf1, hits give low values 1 | locus YJL129C, strain trk1, hits give low values 1.05 | locus YJL134W, strain LCB3, hits give low values 0.996 | locus YJL154C, strain vps35, hits give low values 1.01 | locus YJL164C, strain tpk1, hits give low values 1.02 | locus YJL166W, strain qcr8, hits give low values 1.01 | locus YJL168C, strain set2, hits give low values 0.991 | locus YJL187C, strain SWE1 (second series), hits give low values 1.03 | locus YJL187C, strain SWE1, hits give low values 1.02 | locus YJR043C, strain POL32, hits give low values 1.02
